Source: PubChem (National Center for Advancing Translational Sciences (NCATS))
ALDH1A1 block: qHTS Assay for Inhibitors of Aldehyde Dehydrogenase 1 (ALDH1A1) | Aldehyde dehydrogenase 1A1 (Homo sapiens), P00352 | Purified ALDH1A1, NADH fluorescence, propionaldehyde substrate | Potency, µM (series often up to 75.3 µM), for inactives: at the highest dose activity, negative = inhibition, most hits filed as inhibitors | 7.3% of 220,000 active; active means well fitted inhibition curve with a large enough effect, not every such curve was filed as active; inconclusive means small, poorly fitted or top-dose-only effect, or another doubt; inactive means no such curve, though single readings can be large or run the other way;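 further: potency means the concentration at half of the fitted maximal effect; plate controls were no enzyme wells and a reference inhibitor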
Target sequence (P00352 whole entry, looked up): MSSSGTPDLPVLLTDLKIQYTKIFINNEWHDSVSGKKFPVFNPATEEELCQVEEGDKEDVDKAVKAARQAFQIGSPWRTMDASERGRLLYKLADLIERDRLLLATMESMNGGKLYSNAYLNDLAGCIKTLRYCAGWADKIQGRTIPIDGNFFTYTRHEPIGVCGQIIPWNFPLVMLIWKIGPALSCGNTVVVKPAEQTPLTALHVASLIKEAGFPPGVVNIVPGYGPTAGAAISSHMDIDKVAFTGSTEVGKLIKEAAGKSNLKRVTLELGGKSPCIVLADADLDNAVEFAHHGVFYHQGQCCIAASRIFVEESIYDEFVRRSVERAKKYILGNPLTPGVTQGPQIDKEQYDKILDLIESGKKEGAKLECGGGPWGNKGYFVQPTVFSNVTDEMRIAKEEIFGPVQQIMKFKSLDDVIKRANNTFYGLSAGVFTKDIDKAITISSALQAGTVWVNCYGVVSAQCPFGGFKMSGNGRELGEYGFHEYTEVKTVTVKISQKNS
HPGD inh: qHTS Assay for Inhibitors of HPGD (15-Hydroxyprostaglandin Dehydrogenase); Potency, µM, for the others: at the highest dose activity change, negative = inhibition, most hits filed as inhibitors; 15-hydroxyprostaglandin dehydrogenase [NAD(+)] (Homo sapiens), P15428; 4.3% of 150,000 active; AID 894, 2007; purified HPGD, NADH fluorescence kinetic, PGE2 substrate; active means well fitted inhibition curve with a large enough effect, not every such curve was filed as active; inconclusive means small, poorly fitted or top-dose-only effect, or another doubt; inactive means no such curve, though single readings can be large or run the other way; further: potency means the concentration at half of the fitted maximal effect; on the % scale 0 is the no-effect control and ±100 the full control effect
Target sequence (P15428 whole entry, looked up): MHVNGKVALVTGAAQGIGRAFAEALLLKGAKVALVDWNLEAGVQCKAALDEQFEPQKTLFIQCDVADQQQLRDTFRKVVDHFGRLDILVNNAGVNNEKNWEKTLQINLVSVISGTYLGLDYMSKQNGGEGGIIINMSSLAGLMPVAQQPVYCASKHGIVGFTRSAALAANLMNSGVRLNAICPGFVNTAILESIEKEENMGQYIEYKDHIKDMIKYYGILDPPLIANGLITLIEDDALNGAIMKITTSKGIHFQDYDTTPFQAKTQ
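NADH formation kinetics: reaction with 30 uM PGE2 and 1 mM NAD+ (final), 20 nM enzyme, Tris-HCl pH 8 with Tween 20, after 15 min compound preincubation at room temperature. Fluorescence change, last versus first of five reads.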
HTT ATP protect: qHTS Multiplex Assay to Identify Dual Action Probes in a Cell Model of Huntington: Cytoprotection (ATP); AID 1471, 2008; Potency, µM (titrated, usually from 56.4 µM), for inactives: cytoprotection (ATP increase), usual class: activators; 0.14% of 230,000 active; PC12 HTT-Q103 induced, cytoprotection, ATP luminescence, 40 h; further: potency means the concentration at half of the fitted maximal effect; % of control where 0% means no effect; nearly all actives have a fitted effect of over 45% in size
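PC12 cells with ecdysone-inducible HTT exon 1 Q103-GFP, induced with 100 nM tebufenozide and co-treated with library compounds in a dose series (1536-well, 1500 cells/well). Cytoprotection read as ATP content by ATPlite luminescence.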
CBFb RUNX1 block: qHTS Assay for Compounds Blocking the Interaction Between CBF-beta and RUNX1 for the Treatment of Acute Myeloid Leukemia. Runt-related transcription factor 1 (Homo sapiens) + Core-binding factor subunit beta …. AlphaScreen CBFb-His/RUNX1-biotin binding, biochemical. Potency, µM (top dose mostly 59.8 µM), inactives show at the top dose activity, negative = inhibition, hits mostly inhibitors. 230,000 tested, under 10 active. AID 1477, 2009; further: % of control where 0% means no effect
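Compounds were screened at multiple concentrations against a preformed CBF-beta(His)/RUNX1(biotin) complex (30 nM of each) for 15 min at room temperature, followed by 90 min with nickel and streptavidin beads and AlphaScreen reading.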
HttQ103 aggreg: qHTS Multiplex Assay to Identify Dual Action Probes in a Cell Model of Huntington: Aggregate Formation (GFP); AID 1688, 2009; PC12 HttQ103-GFP aggregates, Acumen cytometry, 40 h; Potency, µM (titrated, usually from 46.1 µM), inactives show at the highest dose activity change, negative = inhibition, most hits filed as inhibitors; 1.1% of 220,000 active; further: potency means the concentration at half of the fitted maximal effect; on the % scale 0 is the no-effect control and ±100 the full control effect; nearly all actives have a fitted effect of over 60% in size
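PC12 cells stably carrying ecdysone-inducible HTT exon 1 Q103–GFP were induced with tebufenozide (100 nM final) and treated with library compounds in titration. GFP aggregates in lysates were counted by laser scanning cytometry.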
KDM4E inh: qHTS Assay for Inhibitors of Human Jumonji Domain Containing 2E (JMJD2E) | AID 2147, 2009 | 1.6% of 230,000 active | Potency, µM (titrated, usually from 57.1 µM), for the others: at the top dose activity change, negative = inhibition, actives largely listed as inhibitors | Lysine-specific demethylase 4E (Homo sapiens), B2RXH2 | JMJD2E catalytic domain, FDH-coupled NADH fluorescence (FDH is formaldehyde dehydrogenase);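 further: potency means the concentration at half of the fitted maximal effect; 0% = wells with enzyme and -100% = buffer wells without enzyme; nearly all actives have a fitted effect of over 50% in size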
The depositor's hits bear a star; ? = inconclusive; / = no result given; ! = not active in a repeat; [ ] = another dose, or the depositor's remark. Sampled rows, rich in hits. Any-hit rate of the full collection: about 9.8%. Unless noted, the call rests on the fitted dose curve; in most records, active means well fitted curve in the direction sought with a large enough effect; inconclusive means small, poorly fitted or top-dose-only effect, or another doubt; inactive means no such curve, though single readings can be large; an effect the other way counts as inactive or inconclusive.

SMILES	ALDH1A1 block	HPGD inh	HTT ATP protect	CBFb RUNX1 block	HttQ103 aggreg	KDM4E inh
OCCSCc1cc(Cl)cc(Cl)c1O	-10.9%[13.5 µM]	-0.5%	21.3%[10 µM]	/	/	/
N=C(N)SCCN1CCCCC1	?	-6.1%	16.5%[10 µM]	/	/	/
NCCSC1CC(=O)N(Cc2ccc(F)cc2)C1=O (stereo not drawn)	2.24µM*	/	/	3.3%	22.9%	-0.7%
CCOC(=O)c1ccc(N2C(=O)CC(SCC(=O)Nc3ccc(S(N)(=O)=O)cc3)C2=O)cc1 (stereo not drawn)	1.58µM*	/	-12.5%	9.4%	-24.8%	1.4%
COC(=O)c1sc(N2CCCCC2)c(C#N)c1N	/	/	32.3%[10 µM]	-2.6%	8.8%[9.22 µM]	14.3%
COC(=O)c1ccc(C2C(C#N)=C(N)Oc3cc(C)n(C)c(=O)c32)cc1 (stereo not drawn)	25.1µM*	-12.1%	-12.0%[0.074 µM]	1.9%	10.2%	?
CC(=O)Nc1ccc(NC(=O)C2CCN(C(=O)c3cccs3)CC2)cc1	12.6µM*	/	17.4%[10 µM]	-5.0%	13.7%[9.22 µM]	5.9%
COc1ccc(N2C(=O)C3CCCCC3C2=O)cc1NC(=O)c1ccccc1 (stereo not drawn)	0.891µM*	/	18.5%[10 µM]	-0.3%	10.4%[9.22 µM]	4.3%
COc1cc(-c2nc(S(=O)(=O)c3ccccc3)c(N3CCOCC3)o2)cc(OC)c1OC	10µM*	-2.5%	-37.6%	4.3%	-23.6%	-8.8%
CC(NC(=O)COc1ccc(Br)cc1)C(=O)O (stereo not drawn)	10µM*	-14.8%	0.8%	-3.8%	4.1%	?
O=C(CSc1nnc2ccccn12)Nc1ccccc1C(=O)O	-3.0%	/	-13.3%	4.7%	-2.4%	?
CCC(C)NC(=S)N1CCN(C)CC1 (stereo not drawn)	22.4µM*	/	-61.9%	-4.3%	-18.0%	?
Fc1cccc(F)c1/C=N/N1CCOCC1	-4.2%	/	-4.9%	3.5%	0.6%	3.9%
CCn1c(=O)c2cc(C(=O)N(C)c3ccccc3F)sc2c2ccccc21	25.1µM*	/	5.3%[10 µM]	-0.7%	5.4%[9.22 µM]	4.6%
CC1(C)CC(=O)c2c(noc2-c2ccccc2)C1	?	22.4µM*	-5.2%	-0.6%	-9.4%	-0.3%
CC(=O)NCc1c(I)c(NC(C)=O)c(I)c(C(=O)O)c1I	-8.2%	-8.1%	?	1.7%	-10.5%	-23.8%
CCOC(=O)c1c(NC(=O)CSc2nnc(-c3ccccc3C)n2C)sc(C(C)=O)c1C	25.1µM*	?	-8.7%	-2.6%	-15.8%	1.8%
CCCN1C(=O)/C(=C\C=C2/C=CN(CC)c3ccccc32)SC1=S	5.01µM*	-15.1%	-25.1%[10 µM]	2.3%	-12.3%	-6.1%
O=C(CCl)Nc1cccc(Oc2ccccc2)c1	0.282µM*	/	-5.5%	-3.5%	?	-2.7%
COc1cccc(/C=N/NC(=O)c2cc(-c3ccc(C)cc3)n[nH]2)c1O	-0.7%	39.8µM*	/	/	/	/
CCOC(=O)NC(=O)CSc1nc(C)cc(C(F)(F)F)c1C#N	-7.8%	-6.9%	31.1%	-0.5%	10µM*	-20.9%
CCc1cc2c(=O)n(Cc3ccco3)c(SCC(=O)N(C)C3CCS(=O)(=O)C3)nc2s1 (stereo not drawn)	10µM*	/	-28.4%	-13.1%	2.9%	0.7%
Cc1cc(C)n(-c2nc3c(c(=O)[nH]c(=O)n3C)n2Cc2cccc(Br)c2)n1	0.5%	15.8µM*	18.9%[0.074 µM]	11.6%	5.2%	1.9%
CCc1sc(NC(=O)CCC(=O)O)nc1-c1cc2ccccc2oc1=O	-11.7%	/	-12.3%	-5.7%	12.6%	4.0%
Cc1cc(C(=O)COc2ncnc3sccc23)c(C)n1C1CC1	20µM*	-10.3%	-9.9%[10 µM]	9.2%	?	-29.9%
SMILES	ALDH1A1 block	HPGD inh	HTT ATP protect	CBFb RUNX1 block	HttQ103 aggreg	KDM4E inh
COC1=C(Nc2ccc(OC)cc2)C(=O)c2ccccc2C1=O	?	15.8µM*	-15.0%[10 µM]	-0.3%	12.6µM*	3.98µM*
CC(C)Oc1cccc(C(=O)N2CCCC2)c1	-1.0%	/	-5.6%	5.1%	?	7.2%
N#Cc1c(NC(=O)C2C3C=CC(C3)C2C(=O)O)sc2c1CCCCC2 (stereo not drawn)	12.6µM*	/	/	11.1%	/	-3.6%
Nc1nc(SCc2ccc([N+](=O)[O-])cc2)c2ncn([C@@H]3O[C@@H](CO)[C@@H](O)[C@H]3O)c2n1	/	/	-10.6%[1.9 µM]	/	/	/
Cc1ccc(C(=O)CSc2nnc(-c3ccc4[nH]c(C)c(C)c4c3)o2)cc1C	1.41µM*	-7.5%	4.5%	-0.2%	10.1%	-0.5%
CCc1ccc(N2C(=O)CN(Cc3sccc3C)C2=S)cc1	-3.4%	/	-12.8%	5.8%	-9.2%	-5.4%
COC(=O)c1ccc2c(c1)S(=O)(=O)NC(=NCc1ccco1)S2	-13.2%	14.1µM*	5.7%[10 µM]	-14.1%	-1.1%	-1.4%
O=S(=O)(Nc1nc2ccccc2nc1NCc1ccco1)c1ccccc1	?	-4.8%	14.5%[0.074 µM]	5.3%	8.6%	?
CCCC(O)(CCN(C)C)c1ccc(OC)cc1 (stereo not drawn)	10µM*	4.8%	-3.0%	0.6%	3.7%	-1.8%
Cc1ccccc1NC(=S)N(Cc1ccccc1)Cc1cccnc1	6.1%	/	-29.6%	4.2%	2.2%	-2.9%
O=C(Cn1cc([N+](=O)[O-])cn1)N1CCc2ccccc2C1	-3.1%	/	-7.1%	8.2%	4.5%	8.8%
O=C(Nc1ccc(Cl)cc1)c1cccc(N2C(=O)C3C4CCC(C4)C3C2=O)c1 (stereo not drawn)	8.7%	31.6µM*	4.5%[10 µM]	-9.1%	2.4%	-3.6%
Cc1[nH]c2ccccc2c1SCc1n[nH]c(=S)n1C	/	/	5.5%[10 µM]	9.7%	7.4%[9.22 µM]	-1.6%
CC(C)C(=O)c1c(C(C)C)nn2ccccc12	-3.9%	-13.2%	-0.4%	11.4%	/	0.2%
COc1ccc(OCC(=O)N/N=C\c2ccco2)cc1	9.4%	/	-7.7%[10 µM]	2.9%	-1.4%[9.22 µM]	-0.9%
